The values below come from PubChem BioAssay.

Activity calls are given as the source filed them.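 Rule for the calls, unless noted: active = compound raises insulin release from rat beta cells at 5 mM glucose, no numeric limit stated; inactive = the rest.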

Assay [1] in a line: stimulators of nuclear beta-catenin in C2C12, primary screen, imaging, WNT3A-conditioned medium, mouse C2C12, NPC library (AID 1117326; in the data active = nuclear beta-catenin stimulation mostly above about 4.2%, no sharp cut-off; inactive = mostly below about 10%; note: reference of the scale not given here). The settings on record: stronger effect = higher value.
Assay [2] in a line: stimulators of insulin release from INS-1E, primary screen, cell-based, 5 mM glucose, NPC library (AID 1117329). Note: reference of the scale not given here. The settings on record: rat INS-1E insulin secretion, at 10 µM, stronger effect = higher value.
Assay [3] in a line: growth inhibition of GSK3B-pretreated HCT116 cells – cell-based, CellTiter-Glo, 0.2 to 20 µM (AID 1117336;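 active = compounds lowering colon cancer cell viability after pretreatment blocking the GSK3B kinase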). The settings on record: HCT116 viability after GSK3B inhibitor, at 20 µM, stronger effect = higher value. For orientation: ATP-based viability assays read luminescence as a measure of living cells.
A short description of assay [4]: inhibition of endothelial tube formation, primary screen, imaging, VEGF stimulated, CD31 staining, tube area, NPC library (AID 1117340;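 active = compound that reduces growth-factor-driven endothelial tube area in a mixed cell culture, no cutoff stated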). The settings on record: VEGF-stimulated ADSC/ECFC co-culture, at 10 µM, stronger effect = higher value.
Assay [5] is described as follows: glucagon-like peptide 1 release enhancers, primary assay, NCI-H716 cell line, NPC library (AID 1117341;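 active = compound raises GLP1 secretion from the human gut endocrine cells, with no numeric limit stated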; note: reference of the scale not given here). The settings on record: NCI-H716 cells, at 10 µM, stronger effect = higher value.
The nature of assay [6]: HCT116 colon cancer cell growth inhibition, primary screen, CellTiter-Glo luminescence, NPC library (AID 1117342;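 active = compounds that lower survival of HCT116 colon cancer cells in the luminescence readout, no numeric limit stated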). The settings on record: at 20 µM (top of the series).
A short description of assay [7]: CellTiter-Glo luminescent readout of SW480 viability loss, NPC library primary (AID 1117343;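 active = compounds that lower viability of the colon cancer cells in the luminescence readout, with no numeric limit stated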). The settings on record: CellTiter-Glo luminescence; at 20 µM (top of the series).
Assay [8] can be described thus: decreased DLD-1 cellular survival, CellTiter-Glo luminescent readout, NPC compound collection, primary HTS (AID 1117346;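 active = compounds that lower survival of DLD-1 colon cancer cells in the luminescence readout, no cutoff given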). The settings on record: DLD-1 viability, CellTiter-Glo luminescence; at 20 µM (top of the series).

For `Cc1nc([N+](=O)[O-])cn1-c1ccc([N+](=O)[O-])cc1`, the nuclear beta-catenin stimulation in assay [1] (at 10 µM) was -0.1% (inactive); in assay [1] (stimulation, at 2 µM), -2.2%. For the same compound, the insulin secretion stimulation in assay [2] is 2% (inactive). In addition, the viability decrease in assay [3] was -6.7% (inactive). For the same compound, the tube area decrease in assay [4] was 3.8% (inactive). In addition, in assay [5], the GLP1 secretion stimulation is 3.6% (inactive). Also, in assay [6], the inhibition of viability was 18.2% (inactive). For the same compound, the viability decrease (inhibition) in assay [7] is 10.4% (inactive); in assay [8] it was -13.5% (inactive).
For `O=[N+]([O-])c1nccn1CO[C@@H](CO)[C@H](O)CO`, the nuclear beta-catenin stimulation in assay [1] (at 10 µM) is -0.2% (inactive); in assay [1] (stimulation, at 2 µM) it was -0.8%. Moreover, the insulin secretion stimulation in assay [2] is 1.45% (inactive). Further, the viability decrease in assay [3] was 40% (inactive). Moreover, the tube area decrease in assay [4] is -13.2% (inactive). In assay [5], the GLP1 secretion stimulation is -3.1% (inactive). Moreover, the inhibition of viability in assay [6] is 7.6% (inactive). For the same compound, the viability decrease (inhibition) is 2.3% (inactive) in assay [7] and -5.8% (inactive) in assay [8].
Regarding `Cc1c(Cn2ccnc2)c2ccccc2n1CCC(=O)O`, the nuclear beta-catenin stimulation in assay [1] (at 10 µM) is 0.7% (inactive); in assay [1] (stimulation, at 2 µM), 2.7%. The insulin secretion stimulation in assay [2] was -0.1% (inactive). Also, in assay [3], the viability decrease is 108% (active). In addition, the tube area decrease in assay [4] is -6.9% (inactive). Further, in assay [5], the GLP1 secretion stimulation is -1.3% (inactive). The inhibition of viability in assay [6] is 103% (active). The viability decrease (inhibition) in assay [7] is 79.6% (active); in assay [8], 60.9% (active).
With `NS(=O)(=O)c1ccc(NC(=O)CCC(=O)O)cc1`, the nuclear beta-catenin stimulation in assay [1] (at 10 µM) is -0.1% (inactive); in assay [1] (stimulation, at 2 µM), -0.3%. For the same compound, in assay [2], the insulin secretion stimulation is -2.4% (inactive). Further, the viability decrease in assay [3] was -9.65% (inactive). Besides, in assay [4], the tube area decrease is -1.3% (inactive). Moreover, in assay [5], the GLP1 secretion stimulation is 0.1% (inactive). In addition, the inhibition of viability in assay [6] is -10.5% (inactive). Also, the viability decrease (inhibition) in assay [7] is -26.6% (inactive); in assay [8] it was -13.6% (inactive).
For `c1ccc(-n2cnnn2)cc1`, the nuclear beta-catenin stimulation in assay [1] (at 10 µM) is 0.3% (inactive); in assay [1] (stimulation, at 2 µM), 0.9%. The insulin secretion stimulation in assay [2] was 1.9% (inactive). The viability decrease in assay [3] is -7.2% (inactive). Moreover, in assay [4], the tube area decrease was 23.2% (inactive). For the same compound, the GLP1 secretion stimulation in assay [5] is -5% (inactive). In addition, the inhibition of viability in assay [6] was 1.7% (inactive). The viability decrease (inhibition) in assay [7] is 10.4% (inactive); in assay [8] it was 1.4% (inactive).
Turning to `CC(=O)O[C@H]1C[C@@H]2CC[C@H]3[C@H]4C[C@H]([N+]5(C)CCCCC5)[C@@H](OC(C)=O)[C@@]4(C)CC[C@@H]3[C@@]2(C)C[C@H]1[N+]1(C)CCCCC1`, the nuclear beta-catenin stimulation in assay [1] (at 10 µM) was 0.7% (inactive); in assay [1] (stimulation, at 2 µM), 0.2%. Moreover, the insulin secretion stimulation in assay [2] is -1.1% (inactive). Besides, the viability decrease in assay [3] is -2.7% (inactive). The tube area decrease in assay [4] was 9.9% (inactive). For the same compound, in assay [5], the GLP1 secretion stimulation was -1.6% (inactive). The inhibition of viability in assay [6] was -3.6% (inactive). The values for the viability decrease (inhibition) in assay [7] and in assay [8] were -1.7% (active) and -2.8% (inactive), respectively.
On to `Nc1nc(-c2ccccc2)c(Br)c(=O)[nH]1`, for which the nuclear beta-catenin stimulation was 3.6% (inactive) in assay [1] (at 10 µM) and 2.1% in assay [1] (stimulation, at 2 µM). Further, the insulin secretion stimulation in assay [2] is -0.7% (inactive). Further, in assay [3], the viability decrease is -50.3% (inactive). Moreover, the tube area decrease in assay [4] is 17% (inactive). The GLP1 secretion stimulation in assay [5] was 3.9% (inactive). Moreover, the inhibition of viability in assay [6] was -10.9% (inactive). In addition, the viability decrease (inhibition) is 11.9% (inactive) in assay [7] and 0.7% (inactive) in assay [8].
Take `CCN(CC)CC(=O)OCC(=O)[C@@]1(O)CC[C@H]2[C@@H]3CCC4=CC(=O)CC[C@]4(C)[C@H]3[C@@H](O)C[C@@]21C`: the nuclear beta-catenin stimulation in assay [1] (at 10 µM) was -0.5% (inactive); in assay [1] (stimulation, at 2 µM) it was -0.8%. Further, the insulin secretion stimulation in assay [2] was -0.5% (inactive). Besides, the viability decrease in assay [3] was -24.6% (inactive). The tube area decrease in assay [4] was 0.8% (inactive). Further, the GLP1 secretion stimulation in assay [5] was 1.1% (inactive). Further, the inhibition of viability in assay [6] is -15.9% (inactive). Besides, the figures for the viability decrease (inhibition) in assay [7] and in assay [8] were 37.2% (inactive) and -9.9% (inactive), respectively.
Consider `CNC(=O)CN(CCN(CCN(CC(=O)[O-])CC(=O)NC)CC(=O)[O-])CC(=O)[O-].O.[Gd+3]`, for which the nuclear beta-catenin stimulation in assay [1] (at 10 µM) is 1.4% (inactive); in assay [1] (stimulation, at 2 µM), -0.1%. Also, in assay [2], the insulin secretion stimulation was 0.2% (inactive). Moreover, the viability decrease in assay [3] is 38.3% (inactive). In addition, the tube area decrease in assay [4] was 18.9% (inactive). Moreover, in assay [5], the GLP1 secretion stimulation is -4.4% (inactive). The inhibition of viability in assay [6] was 25.4% (inactive). The viability decrease (inhibition) in assay [7] was 30.9% (inactive); in assay [8] it was 3.8% (inactive).
Consider `CC(C)C(=O)Nc1cccc(C2CN3CCSC3=N2)c1` (stereo not given), for which the nuclear beta-catenin stimulation was 1.5% (inactive) in assay [1] (at 10 µM) and 1.8% in assay [1] (stimulation, at 2 µM). In addition, in assay [2], the insulin secretion stimulation is -0.5% (inactive). Moreover, the viability decrease in assay [3] is -30.9% (inactive). Also, the tube area decrease in assay [4] is -4.2% (inactive). Also, in assay [5], the GLP1 secretion stimulation is 5% (inactive). The inhibition of viability in assay [6] was 4.17% (inactive). In addition, the results for the viability decrease (inhibition) in assay [7] and in assay [8] were 13% (inactive) and -14.4% (inactive), respectively.
For the compound `CCC(C(=O)OCCN(CC)CC)c1ccccc1` (stereo not given), the nuclear beta-catenin stimulation in assay [1] (at 10 µM) was 1.2% (inactive); in assay [1] (stimulation, at 2 µM) it was -0.6%. Besides, in assay [2], the insulin secretion stimulation was 1.3% (inactive). In assay [3], the viability decrease is -8.4% (inactive). In addition, the tube area decrease in assay [4] is -11.9% (inactive). For the same compound, the GLP1 secretion stimulation in assay [5] is -2.1% (inactive). In addition, in assay [6], the inhibition of viability is -0.3% (inactive). Besides, the viability decrease (inhibition) in assay [7] is 4.5% (active); in assay [8] it was -11.1% (inactive).
For `CN(C)CCN(Cc1ccsc1)c1ccccn1`, the nuclear beta-catenin stimulation is -1.6% (inactive) in assay [1] (at 10 µM) and 1.7% in assay [1] (stimulation, at 2 µM). Besides, the insulin secretion stimulation in assay [2] is 1.3% (inactive). Besides, in assay [3], the viability decrease is 4.6% (inactive). Besides, in assay [4], the tube area decrease was -14.7% (inactive). Moreover, in assay [5], the GLP1 secretion stimulation was -2.8% (inactive). The inhibition of viability in assay [6] is 5.1% (inactive). In addition, the values for the viability decrease (inhibition) in assay [7] and in assay [8] were -0.5% (inactive) and -3.9% (inactive), respectively.
Turning to `COC(=O)c1nc(Cl)c(Cl)nc1N`, the nuclear beta-catenin stimulation in assay [1] (at 10 µM) was 15.9% (active); in assay [1] (stimulation, at 2 µM) it was 84.9%. Besides, in assay [2], the insulin secretion stimulation is 2.2% (inactive). Further, in assay [3], the viability decrease is 82.2% (active). For the same compound, the tube area decrease in assay [4] was 110% (active). The GLP1 secretion stimulation in assay [5] was 4.1% (inactive). In addition, the inhibition of viability in assay [6] is 75% (active). For the same compound, the viability decrease (inhibition) is 132% (active) in assay [7] and 101% (active) in assay [8].
For `CCN1CCCC1CN` (stereo not given), the nuclear beta-catenin stimulation in assay [1] (at 10 µM) is 1.1% (inactive); in assay [1] (stimulation, at 2 µM) it was 1.8%. Further, the insulin secretion stimulation in assay [2] is 4.8% (inactive). Also, the viability decrease in assay [3] is 39.7% (inactive). For the same compound, in assay [4], the tube area decrease was -0.3% (inactive). For the same compound, the GLP1 secretion stimulation in assay [5] was 3.1% (inactive). The inhibition of viability in assay [6] is 32.2% (inactive). In addition, the viability decrease (inhibition) is 43.3% (inactive) in assay [7] and 12.4% (inactive) in assay [8].
With `CCOC(=O)COc1ccc2c(C)c(CCN(CC)CC)c(=O)oc2c1Cl`, the nuclear beta-catenin stimulation was -2.3% (inactive) in assay [1] (at 10 µM) and -0.4% in assay [1] (stimulation, at 2 µM). Moreover, the insulin secretion stimulation in assay [2] is 0% (inactive). The viability decrease in assay [3] was -5% (inactive). Moreover, the tube area decrease in assay [4] was 45.5% (active). Besides, the GLP1 secretion stimulation in assay [5] was 2.5% (inactive). The inhibition of viability in assay [6] was 15.1% (inactive). Moreover, the values for the viability decrease (inhibition) in assay [7] and in assay [8] were 7.8% (inactive) and -17.9% (inactive), respectively.
